# Most compounds without a hit are left out; they make up all but 17% or so of the library.
# TDP1 inh – TDP1 (human) enzyme inhibition | Q9NUW8 | recombinant TDP1, AlphaScreen DNA substrate cleavage | Potency, µM (series often up to 130 µM), inactives show at the highest dose activity change, negative = inhibition, usual class: inhibitors | 0.28% of 350,000 active | AID 485290; note: % is set by controls: 0 for no effect and ±100 for the full control effect; nearly all actives have a fitted effect of over 40% in size
#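 Tdp1 1 nM final; 15 min RT w/ cpd; substrate 15 nM, 5 min; beads 10 ug/ml, 10 min; AlphaScreen read. Neg ctrl: no enzyme.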
# DT40 TDP1 CPT – DT40-hTDP1 cell growth loss with CPT. chicken DT40 Tdp1-/-;hTDP1 cells + 20 nM CPT, ATP luminescence, 48 h. Potency, µM (titrated, usually from 46.2 µM), without a hit: top-dose activity change, negative = growth inhibition, usual class: inhibitors. 12% of 420,000 active. AID 686979; note: % is set by controls: 0 for no effect and ±100 for the full control effect; nearly all actives have a fitted effect of over 55% in size
#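 Chicken DT40 Tdp1-/- cells stably complemented with human TDP1 were seeded at 400 cells/well in medium containing 20 nM camptothecin, exposed to pin-transferred compounds, and grown at 37 °C for at least 48 hr. Viability was read as ATP luminescence.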
# DT40 TDP1 no CPT – qHTS for Inhibitors of human tyrosyl-DNA phosphodiesterase 1 (TDP1): qHTS in cells in absence of CPT; Potency, µM (top dose mostly 46.2 µM), inactives show at the top dose activity change, negative = growth inhibition, usual class: inhibitors; DT40 Tdp1-/- hTDP1 cells, no CPT, ATP luminescence, 48 h; 15% of 420,000 active; note: % is set by controls: 0 for no effect and ±100 for the full control effect; nearly all actives have a fitted effect of over 55% in size
#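 Growth kinetics read by CellTiter-Glo luminescence after ≥48 hr at 37 °C. Cells: DT40 Tdp1-/- stably carrying human TDP1, 400 per well, compound exposure in the absence of CPT (DMSO vehicle).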
# ClpP mod – qHTS Assay for Activators of ClpP; purified B. subtilis ClpP, FRET peptide cleavage, 20 min; Potency, µM (doses to about 57.5 µM), without a hit: top-dose activity change, negative = active; 1.9% of 340,000 active; active = well fitted falling curve with a large enough effect; inconclusive = small, poorly fitted or top-dose-only effect; inactive = no such curve, though single readings can be large or run the other way; note: the source files actives as falling curves though it sought activators and does not explain the sign; nearly all actives have a fitted effect of over 65% in size
#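 Purified B. subtilis ClpP, 10 microg/mL final in Tris/HCl pH8 with KCl, BSA, glycerol and Tween-20, cleaved an Abz/nitrotyrosine-quenched decapeptide. Fluorescence (ex 320, em 430) was read at 0 and 20 min at room temperature. Delta was normalized to 5.8 microM ADEP and DMSO/no-enzyme controls.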
# The depositor's hits bear a star; ? = inconclusive; / = no result shown; [ ] = remark or other dose. Unless noted, calls come from the whole dose curve; as a rule, active = well fitted curve in the direction sought with a large enough effect; inconclusive = small, poorly fitted or top-dose-only effect, or another doubt; inactive = no such curve, though single readings can be large; an effect the other way counts as inactive or inconclusive. Potency is the fitted concentration of half-maximal effect.
SMILES,TDP1 inh,DT40 TDP1 CPT,DT40 TDP1 no CPT,ClpP mod
CCc1nccn1CCC(=O)NC1CCCc2c1cnn2-c1ccc(F)cc1F (centres undefined),3%,?,?,-2%
Nc1ccc(CCc2ccccn2)cc1,/,-13%,-3%,/
CCC(=O)NC(c1ccc(Br)o1)c1cc(Cl)c2cccnc2c1O (centres undefined),1%,/,/,/
CN(C)c1ccc(-c2sc(Nc3ccccc3)n[n+]2-c2ccc(F)cc2)cc1,/,?,?,-5%
COc1cc(/C=C/C(=O)c2ccc(O)cc2)ccc1OCC#N,3%,8.2µM*,10µM*,-2%
Cc1cccc(CSc2ncc(Cl)c(C(=O)Nc3sc4c(c3C(N)=O)CCCC4)n2)c1,9%,23µM*,8.2µM*,-1%
COc1ccc(OC)c(Nc2nc(=O)c3cccnc3s2)c1,0%,21µM*,-21%,0%
COc1ccccc1-n1c(=O)[nH]c2c(C(N)=O)nc(CC(C)C)nc21,0%,-23%,-21%,5%
Cc1cc(NC(=O)c2ccc(OCC3CCCO3)cc2)ccc1Br (centres undefined),/,21µM*,15µM*,2%
O=C(COC(=O)C1CC2CCCC(C1)C2=O)NNC(=O)c1ccccc1F (centres undefined),-2%,-1%,1%,-9%
S=c1[nH]cnc2scc(-c3ccc(Cl)cc3)c12,5%,?,?,/
Cc1ccc(S(=O)(=O)NCCc2nnc3ccc(N4CCOCC4)nn23)cc1,/,-11%,-10%,1%
CCCCN(CC)S(=O)(=O)c1ccc(C(=O)Nc2nnc(-c3cccs3)o2)cc1,9%,15µM*,10µM*,2%
COc1ccc(N(CC(=O)N2CCN(c3cccc(Cl)c3)CC2)S(=O)(=O)c2c(C)noc2C)cc1,4%,16µM*,18µM*,-1%
C=C(C)C(=O)OC[C@@H]1CCC[N@+]2(C)CCCCC12 (some centres undefined),-5%,2%[9.04 µM],4%[9.04 µM],/
C/C(=N\NC(=O)c1csc2ccccc12)c1ccc(O)cc1,4%,?,9.2µM*,-4%
CCCCC[C@@H](C)N1C[C@@H](COCc2ccccc2)Oc2cc(N3CC[C@H](O)C3)ccc2S1(=O)=O,/,?,16µM*,-21%
Cc1ccc2oc(=O)c3cnn(CC(=O)Nc4cccc(C(F)(F)F)c4)c3c2c1,1%,3%,-8%,0%
CCN(CC)C(=O)CC(c1ccc(OC)cc1)c1c(OC)cc(OC)c2c(-c3ccccc3)cc(=O)oc12 (centres undefined),18µM*,/,/,/
COc1ccc(CNCCC(c2ccc3c(c2)OCO3)c2ccccc2OC)cc1 (centres undefined),/,6.5µM*,2.9µM*,0%
Cc1ccc(C(=O)Nc2cccc(O)c2)cc1S(=O)(=O)N1CCCCCC1,0%,29µM*,1.2µM*,31%
CCC(=O)N1CCc2cc(S(=O)(=O)NCCC(=O)N3CCN(Cc4ccccc4)CC3)ccc21,2%,-14%,-28%,-2%
C/C(=N/NC(=O)c1ccc(Br)o1)c1cccc(NC(=O)c2ccc(C)o2)c1,8%,16µM*,21µM*,-2%
COc1ccc(C)cc1NC(=O)C1COc2ccccc2C1 (centres undefined),-4%,?,?,1%
N=C1/C(=C\c2ccc(-c3cccc(C(=O)O)c3)o2)C(=O)N=C2SC=C(c3ccccc3)N12,50µM*,?,?,-5%
SMILES,TDP1 inh,DT40 TDP1 CPT,DT40 TDP1 no CPT,ClpP mod
COc1cccc(Nc2nc(C(N)C3CCCCC3)cs2)n1 (centres undefined),/,?,23µM*,-2%
Nc1c(C(=O)NCC2CCCO2)c2nc3ccccc3nc2n1/N=C/c1ccncc1 (centres undefined),/,8.2µM*,1.6µM*,-3%
O=[N+]([O-])c1ccc(CCO)cc1,7%,/,/,/
COc1ccccc1Nc1nc(-c2ccccc2O)nc2ccccc12,7%,?,?,/
c1nc(NC2CCNCC2)c2cc(-c3ccoc3)ccc2n1,/,?,-10%,/
COc1ccc(/C=C/C(=O)Nc2ccc(-n3nncc3-c3ccc(OC)c(OC)c3)cc2)cc1OC,2%,?,?,25µM*
N#CCCn1cc(/C=N/N=C2\NC(=O)C(CC(=O)O)S2)c(-c2ccc(F)cc2)n1 (centres undefined),2%,8%,3%,/
O=C(CCc1nc2ccccc2c(=O)[nH]1)NCCN1C(=O)S/C(=C\c2ccc(OC(F)F)cc2)C1=O,/,?,18µM*,15%
O=C(O)/C=C/c1ccc(-n2ccnc2)cc1,2%,14%,13%,0%
C=CC(=O)Nc1ccc(Br)cc1,2%,-17%,?,16µM*
O=C(CC1(O)C(=O)N(CCc2ccccc2)c2ccc(Br)cc21)c1ccccc1O (centres undefined),/,5.2µM*,5.8µM*,-7%
Cc1nnc(SCc2cc(=O)[nH]c(=S)[nH]2)s1,6%,3%,11%,/
O=C(CCc1c[nH]c2ccccc12)Nc1ccc(S(=O)(=O)Nc2ncccn2)cc1,8%,2%,-12%,32µM*
Cc1ccc(-n2nc(C(=O)Nc3ccc(Cl)cn3)c3c4ccccc4n(C)c3c2=O)cc1,2%,-1%,-19%,-2%
CC(=O)c1cccc(NC(=O)COc2ccc3oc(=O)cc(C)c3c2)c1,/,18µM*,?,-24%
COCC(=O)Nc1cc(C(=O)N[C@H]2CCCCNC2=O)c2c(c1)nc(-c1ccncc1)n2C,/,13%[9.04 µM],-14%,/
Cc1c(Cl)cccc1-n1c(SCC(=O)NCc2ccccc2Cl)nnc1-c1ccncc1,3%,14µM*,?,-11%
C=CCNC(=S)Nc1cc(C)ccn1,1%,?,?,/
N#Cc1cnn2cc(-c3ncc(C(F)(F)F)cc3Cl)cnc12,3%,?,-13%,28µM*
CC(C)(C)NC(=O)CON=C1c2ccccc2-c2ccccc21,-4%,23µM*,23µM*,0%
COc1ccccc1CCc1nc2ccccc2n1C1CCN(C(=O)c2cn3ccsc3n2)CC1,/,9%[9.04 µM],-8%,/
CC1CN(CC(=O)Nc2cc(S(=O)(=O)N3CCCC3)ccc2Cl)CC(C)O1 (centres undefined),-3%,-22%,?,-1%
CC1CN(CC(=O)N2CCN(Cc3nccn3C)CC2)Cc2cc(Cl)ccc2O1 (centres undefined),/,5%[9.04 µM],-3%,/
COc1ccc(OC)c(NC(=O)Cn2cc(C(=O)c3ccco3)c3ccccc32)c1,2%,?,16µM*,-3%

# Bioassay records from PubChem.
